Measurements published in PubChem BioAssay (NCATS).
Inconclusive results are not listed. The source made the active and inactive calls. The call rests on the fitted dose curve; in most records, active means well fitted cell-killing curve with a large enough effect; inconclusive means small, poorly fitted or top-dose-only effect, or effect the other way; inactive means flat fitted curve, though single readings scatter.

Experiments:
Assay in all cases: Primary qHTS to identify gynecologic anti-cancer compounds using libraries of approved drugs and bioactive compounds (AID 1345084); further: nearly all actives have a fitted effect of over 55% in size
C33A = details: Gynecologic cancer cell panel viability, ATPlite luminescence, 48 h; series mostly up to 57.5 µM
Procedure, shortened: (§1)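 48 h compound exposure at 37 C, 5% CO2; five-point qHTS. ATPlite luminescence readout of cell ATP.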

CAOV3 = details: Gynecologic cancer cell panel viability, ATPlite luminescence, 48 h; series mostly up to 57.5 µM
Procedure, shortened: as §1

CASKI = details: Gynecologic cancer cell panel viability, ATPlite luminescence, 48 h; series mostly up to 57.5 µM
Procedure, shortened: as §1

Es-2 = details: Gynecologic cancer cell panel viability, ATPlite luminescence, 48 h; series mostly up to 57.5 µM
Procedure, shortened: as §1

HeLa = details: Gynecologic cancer cell panel viability, ATPlite luminescence, 48 h; series mostly up to 57.5 µM
Procedure, shortened: as §1

Hek293T = details: Gynecologic cancer cell panel viability, ATPlite luminescence, 48 h, control line for the selectivity index; series mostly up to 57.5 µM
Procedure, shortened: as §1

JEG-3 = details: Gynecologic cancer cell panel viability, ATPlite luminescence, 48 h; series mostly up to 57.5 µM
Procedure, shortened: as §1

OV90 = details: Gynecologic cancer cell panel viability, ATPlite luminescence, 48 h; series mostly up to 57.5 µM
Procedure, shortened: as §1

PA-1 = details: Gynecologic cancer cell panel viability, ATPlite luminescence, 48 h; series mostly up to 57.5 µM
Procedure, shortened: as §1

SKOV3 = details: Gynecologic cancer cell panel viability, ATPlite luminescence, 48 h; series mostly up to 57.5 µM
Procedure, shortened: as §1

Tov-21-G = details: Gynecologic cancer cell panel viability, ATPlite luminescence, 48 h; series mostly up to 57.5 µM
Procedure, shortened: as §1

Tov112D = details: Gynecologic cancer cell panel viability, ATPlite luminescence, 48 h; series mostly up to 57.5 µM
Procedure, shortened: as §1
On the % scale 0 is the no-effect control and ±100 the full control effect.

Cc1csc(NC(=O)c2ccc(COc3cccc(Cl)c3)o2)n1
inactive: Potency (C33A) | Potency (CAOV3) | Potency (CASKI) | Potency (Es-2) | Potency (HeLa) | Potency (Hek293T) | Potency (JEG-3) | Potency (OV90) | Potency (PA-1) | Potency (SKOV3) | Potency (Tov-21-G) | Potency (Tov112D)

Fc1ccc2nc(CCC#Cc3ccccn3)cn2c1
inactive: Potency (C33A) | Potency (CAOV3) | Potency (CASKI) | Potency (Es-2) | Potency (HeLa) | Potency (Hek293T) | Potency (JEG-3) | Potency (OV90) | Potency (PA-1) | Potency (SKOV3) | Potency (Tov-21-G) | Potency (Tov112D)

CCCN1CCN(c2ccc(C(=O)NC3(C(=O)NCC#N)CCCCC3)cc2)CC1
inactive: Potency (C33A) | Potency (CAOV3) | Potency (CASKI) | Potency (Es-2) | Potency (HeLa) | Potency (Hek293T) | Potency (JEG-3) | Potency (OV90) | Potency (PA-1) | Potency (SKOV3) | Potency (Tov-21-G) | Potency (Tov112D)

OC[C@H]1O[C@@H](OC[C@H]2O[C@@H](OC/C=C/c3ccccc3)[C@H](O)[C@@H](O)[C@@H]2O)[C@@H](O)[C@@H]1O
inactive: Potency (C33A) | Potency (CAOV3) | Potency (CASKI) | Potency (Es-2) | Potency (HeLa) | Potency (Hek293T) | Potency (JEG-3) | Potency (OV90) | Potency (PA-1) | Potency (SKOV3) | Potency (Tov-21-G) | Potency (Tov112D)

COC(=O)C12C(=O)C(C)=C(O)C1(C)C(C)=CC1C3(CO)CCC(O)C(C)(C)C3CCC12C (stereo unspecified)
inactive: Potency (C33A) | Potency (CAOV3) | Potency (CASKI) | Potency (Es-2) | Potency (HeLa) | Potency (Hek293T) | Potency (JEG-3) | Potency (OV90) | Potency (PA-1) | Potency (SKOV3) | Potency (Tov-21-G) | Potency (Tov112D)

C[C@H]1C(=O)N2c3ccccc3[C@@]3(O)C[C@@H]4C(=O)N[C@](C)(c5nc6ccccc6c(=O)n54)N1[C@@H]23
inactive: Potency (C33A) | Potency (CAOV3) | Potency (CASKI) | Potency (Es-2) | Potency (HeLa) | Potency (Hek293T) | Potency (JEG-3) | Potency (OV90) | Potency (PA-1) | Potency (SKOV3) | Potency (Tov-21-G) | Potency (Tov112D)

CC1(C)CC[C@]2(C(=O)O[C@@H]3O[C@H](CO[C@@H]4O[C@H](CO)[C@@H](O)[C@H](O)[C@H]4O[C@@H]4O[C@H](CO)[C@H](O)[C@H](O)[C@H]4O)[C@@H](O)[C@H](O[C@@H]4O[C@H](CO)[C@@H](O)[C@H](O)[C@H]4O)[C@H]3O)CC[C@]3(C)C(=CCC4[C@@]5(C)CC[C@H](O[C@@H]6OC[C@@H](O)[C@H](O)[C@H]6O)[C@@](C)(C(=O)O)C5CC[C@]43C)[C@@H]2C1 (stereo partly specified)
inactive: activity change, negative = cytotoxicity (C33A) -13.6% [at 6.55 µM] | activity change, negative = cytotoxicity (CAOV3) 6.72% [at 6.55 µM] | activity change, negative = cytotoxicity (CASKI) -6.95% [at 6.55 µM] | activity change, negative = cytotoxicity (Es-2) 3.44% [at 6.55 µM] | activity change, negative = cytotoxicity (HeLa) 0.826% [at 6.55 µM] | activity change, negative = cytotoxicity (Hek293T) 8.22% [at 6.55 µM] | activity change, negative = cytotoxicity (JEG-3) -2.73% [at 6.55 µM] | activity change, negative = cytotoxicity (OV90) 3.06% [at 6.55 µM] | activity change, negative = cytotoxicity (PA-1) -1.12% [at 6.55 µM] | activity change, negative = cytotoxicity (SKOV3) 19.9% [at 6.55 µM] | activity change, negative = cytotoxicity (Tov-21-G) 4.04% [at 6.55 µM] | activity change, negative = cytotoxicity (Tov112D) 5.73% [at 6.55 µM]

O=C1Nc2ccccc2C(O)(c2ccccc2)C1O (stereo unspecified)
inactive: Potency (C33A) | Potency (CAOV3) | Potency (CASKI) | Potency (Es-2) | Potency (HeLa) | Potency (Hek293T) | Potency (JEG-3) | Potency (OV90) | Potency (PA-1) | Potency (SKOV3) | Potency (Tov-21-G) | Potency (Tov112D)

CC1OC(OC2C(C)OC(OC3C(O)C(CO)OC(O[C@H]4CC[C@@]5(C)C(CC[C@]6(C)C5CC=C5C7[C@@H](C)[C@H](C)CC[C@]7(C(=O)O)CC[C@]56C(=O)O)C4(C)C)C3O)C(O)C2O)C(O)C(O)C1O (stereo partly specified)
inactive: activity change, negative = cytotoxicity (C33A) -5.63% [at 11.6 µM] | activity change, negative = cytotoxicity (CAOV3) 10.5% [at 11.6 µM] | activity change, negative = cytotoxicity (CASKI) 1.59% [at 11.6 µM] | activity change, negative = cytotoxicity (Es-2) 1.92% [at 11.6 µM] | activity change, negative = cytotoxicity (HeLa) 9.15% [at 11.6 µM] | activity change, negative = cytotoxicity (Hek293T) -7.85% [at 11.6 µM] | activity change, negative = cytotoxicity (JEG-3) -5.03% [at 11.6 µM] | activity change, negative = cytotoxicity (OV90) 0.765% [at 11.6 µM] | activity change, negative = cytotoxicity (PA-1) -0.273% [at 11.6 µM] | activity change, negative = cytotoxicity (SKOV3) -6.75% [at 11.6 µM] | activity change, negative = cytotoxicity (Tov-21-G) -0.483% [at 11.6 µM] | activity change, negative = cytotoxicity (Tov112D) 2.5% [at 11.6 µM]

CC(=O)O[C@]1(C(C)=O)CC[C@H]2[C@@H]3C[C@H](C)C4=CC(=O)C=C[C@]4(C)[C@@]3(F)[C@@H](O)C[C@@]21C
inactive: Potency (C33A) | Potency (CAOV3) | Potency (CASKI) | Potency (Es-2) | Potency (HeLa) | Potency (Hek293T) | Potency (JEG-3) | Potency (OV90) | Potency (PA-1) | Potency (SKOV3) | Potency (Tov-21-G) | Potency (Tov112D)

Nc1nc(-n2cc(C(=O)O)c(=O)c3cc(F)c(N4CC(O)C4)c(Cl)c32)c(F)cc1F
inactive: Potency (C33A) | Potency (CAOV3) | Potency (CASKI) | Potency (Es-2) | Potency (HeLa) | Potency (Hek293T) | Potency (JEG-3) | Potency (OV90) | Potency (PA-1) | Potency (SKOV3) | Potency (Tov-21-G) | Potency (Tov112D)

COc1cc(/C=C/CO)cc(OC)c1O[C@@H]1O[C@H](CO[C@@H]2O[C@H](CO)[C@@H](O)[C@H](O)[C@H]2O)[C@@H](O)[C@H](O)[C@H]1O
inactive: Potency (C33A) | Potency (CAOV3) | Potency (CASKI) | Potency (Es-2) | Potency (HeLa) | Potency (Hek293T) | Potency (JEG-3) | Potency (OV90) | Potency (PA-1) | Potency (SKOV3) | Potency (Tov-21-G) | Potency (Tov112D)

CC(C)CN(C[C@@H](O)[C@H](Cc1ccccc1)NC(=O)O[C@@H]1CO[C@H]2OCC[C@H]21)S(=O)(=O)c1ccc(N)cc1
inactive: Potency (C33A) | Potency (CAOV3) | Potency (CASKI) | Potency (Es-2) | Potency (HeLa) | Potency (Hek293T) | Potency (JEG-3) | Potency (OV90) | Potency (PA-1) | Potency (SKOV3) | Potency (Tov-21-G) | Potency (Tov112D)
